Out of some 39,000 compounds screened, about 3,300 (8.5%) were called active. The list comes from a sample in which actives are over-represented; it also holds similar structures and randomly drawn compounds.
Test system: HepG2
Assay: cytotoxicity call (relative viability < 0.9)
Conditions: 10 µM

SMILES	cytotoxicity call
CCS(=O)(=O)CCn1c([N+](=O)[O-])cnc1C [listing 2 of 2 here]	active
Cc1ccc2sc(N(CCCN(C)C)C(=O)c3ccc(S(=O)(=O)N(C)C4CCCCC4)cc3)nc2c1C	active
C[C@@H]1CN([C@H](C)CO)C(=O)c2cc(NC(=O)Nc3ccc4c(c3)OCO4)ccc2O[C@@H]1CN(C)Cc1ccc(C(F)(F)F)cc1	active
Cc1noc(C)c1S(=O)(=O)Nc1ccc2c(c1)CC(=O)N([C@H](C)CO)C[C@H](C)[C@H](CN(C)Cc1ccncc1)O2	inactive
O=C(O)COc1nn(Cc2ccccc2)c2ccccc12	inactive
CC(C)NC(=O)Nc1ccc2c(c1)C(=O)N([C@@H](C)CO)C[C@@H](C)[C@@H](CN(C)Cc1ccc(Oc3ccccc3)cc1)O2	inactive
Cc1nc(-c2ccncc2)sc1CN	inactive
COC1=C(OC)C(=O)C(CCCCCCCCCC[P+](c2ccccc2)(c2ccccc2)c2ccccc2)=C(C)C1=O	active
C[C@@H]1CCCCO[C@H](CN(C)C(=O)Nc2cccc3ccccc23)[C@H](C)CN([C@@H](C)CO)C(=O)c2cc(NS(=O)(=O)c3ccc(F)cc3)ccc2O1	active
C[C@@H]1CN([C@@H](C)CO)C(=O)c2cc(NC(=O)Nc3ccc(F)cc3)ccc2O[C@@H](C)CCCCO[C@H]1CN(C)Cc1ccc(Cl)c(Cl)c1	inactive
CC(C)NC(=O)N(C)C[C@H]1Oc2c(NS(=O)(=O)c3ccccc3)cccc2C(=O)N([C@H](C)CO)C[C@@H]1C	inactive
C[C@H]1CN([C@@H](C)CO)C(=O)c2cc(NS(C)(=O)=O)ccc2O[C@H]1CN(C)C(=O)Nc1ccc(C(F)(F)F)cc1	active
C[C@@H]1CCCCO[C@H](CN(C)S(=O)(=O)c2ccccc2)[C@@H](C)CN([C@H](C)CO)C(=O)c2cc(NC(=O)c3ccccc3)ccc2O1	inactive
CCOC(=O)[C@@](C)(N)Cc1ccc(O)c(O)c1	inactive
C[C@@H]1CCCCO[C@H](CN(C)C(=O)CCCN(C)C)[C@@H](C)CN([C@@H](C)CO)C(=O)c2cc(N(C)C)ccc2O1	inactive
C[C@@H]1CN([C@@H](C)CO)C(=O)Cc2cc(NC(=O)Nc3ccc(C(F)(F)F)cc3)ccc2O[C@@H]1CN(C)Cc1ccc(C(=O)O)cc1	inactive
Cn1c(=O)cc(N2CCC[C@@H](N)C2)n(Cc2cc(F)ccc2C#N)c1=O	inactive
COc1ccc(CN(C)C[C@@H]2Oc3ccc(NS(=O)(=O)c4cn(C)cn4)cc3C(=O)N([C@H](C)CO)C[C@@H]2C)cc1	inactive
C[C@@H]1CCCCO[C@@H](CN(C)Cc2ccc(Cl)c(Cl)c2)[C@H](C)CN([C@@H](C)CO)C(=O)c2cc(NS(=O)(=O)c3ccc(Cl)cc3)ccc2O1	active
C[C@@H]1CN([C@@H](C)CO)C(=O)c2cc(NS(=O)(=O)c3cccs3)ccc2O[C@H]1CN(C)S(=O)(=O)c1ccc(F)cc1	inactive
C[C@@H]1CN([C@H](C)CO)C(=O)c2cc(NS(=O)(=O)c3cccs3)ccc2O[C@@H](C)CCCCO[C@@H]1CN(C)S(=O)(=O)c1ccc(Cl)cc1	active

SMILES	cytotoxicity call
CC(C)(C)c1cc(NC(=O)Nc2ccc(Oc3ccnc4nc(O)cnc34)cc2F)n(-c2ccccc2)n1	inactive
COc1ccc(NC(=O)Nc2cccc3c2O[C@@H](CN(C)Cc2ccc(Oc4ccccc4)cc2)[C@H](C)CN([C@H](C)CO)C3=O)cc1	inactive
C[C@H](CO)N1C[C@H](C)[C@@H](CN(C)Cc2ccc(C(=O)Nc3ccccc3N)cc2)Oc2ccc(NC(=O)Nc3ccc(C(F)(F)F)cc3)cc2C1=O	inactive
COc1cc(CCC(=O)O)oc(=O)c1	inactive
CCS(=O)(=O)CCn1c([N+](=O)[O-])cnc1C [listing 1 of 2 here]	inactive
C[C@H](CO)N1C[C@H](C)[C@H](CN(C)Cc2ccc(Cl)c(Cl)c2)Oc2ccc(NC(=O)Cc3ccccc3)cc2CC1=O	inactive
C[C@H]1CN([C@@H](C)CO)C(=O)c2cc(NS(=O)(=O)c3cn(C)cn3)ccc2O[C@H]1CN(C)S(=O)(=O)c1cn(C)cn1	inactive
CN1C(=O)c2cc(NC(=O)c3cscn3)ccc2OC[C@H]2O[C@H](CC(=O)N3CCOCC3)CC[C@@H]21	inactive
COc1ccc(NC(=O)Nc2ccc3c(c2)CC(=O)N([C@H](C)CO)C[C@@H](C)[C@@H](CN(C)Cc2ccc(Cl)c(Cl)c2)O3)cc1	inactive
CN(C)c1nc2ncnc(N)c2[nH]1	inactive
C[C@@H]1CCCCO[C@@H](CN(C)S(=O)(=O)c2cccs2)[C@H](C)CN([C@@H](C)CO)C(=O)c2cc(NC(=O)c3ccccc3)ccc2O1	inactive
C[C@@H]1CCCCO[C@@H](CN(C)CC2CC2)[C@@H](C)CN([C@H](C)CO)C(=O)c2cc(NC(=O)CCC(F)(F)F)ccc2O1	inactive
COc1ccc(CN(C)C[C@H]2OCCCC[C@H](C)Oc3ccc(NS(=O)(=O)c4ccc(OC)cc4)cc3C(=O)N([C@H](C)CO)C[C@H]2C)cc1	inactive
C[C@@H]1CN([C@H](C)CO)C(=O)c2cc(NC(=O)C3CCCCC3)ccc2O[C@@H](C)CCCCO[C@H]1CN(C)C(=O)Nc1ccccc1	inactive
C[C@H]1CCCCO[C@H](CN(C)Cc2ccc(C(F)(F)F)cc2)[C@@H](C)CN([C@@H](C)CO)C(=O)c2cc(NS(=O)(=O)c3ccc(F)cc3)ccc2O1	inactive
C[C@@H]1CCCCO[C@@H](CN(C)Cc2ccccc2)[C@@H](C)CN([C@H](C)CO)C(=O)c2cc(NC(=O)c3ccccc3)ccc2O1	inactive
C[C@H](CO)N1C[C@H](C)[C@H](CN(C)Cc2ccccc2)OCCCC[C@H](C)Oc2ccc(NC(=O)NC3CCCCC3)cc2C1=O	inactive
COc1ccc(CN(C)C[C@@H]2OCCCC[C@@H](C)Oc3ccc(NC(=O)Nc4ccc5c(c4)OCO5)cc3C(=O)N([C@H](C)CO)C[C@@H]2C)cc1	inactive
CC(C)NC(=O)N(C)C[C@@H]1Oc2ccc(NS(=O)(=O)c3ccc(Cl)cc3)cc2C(=O)N([C@@H](C)CO)C[C@H]1C	inactive
C[C@H](CO)N1C[C@H](C)[C@@H](CN(C)C(=O)Nc2ccc(F)cc2)Oc2c(NC(=O)c3nc4ccccc4s3)cccc2C1=O	inactive
C[C@H]1CN([C@@H](C)CO)C(=O)c2cccc(NC(=O)Nc3ccc(C(F)(F)F)cc3)c2O[C@@H]1CN(C)C(=O)Nc1ccc(C(F)(F)F)cc1	active

SMILES	cytotoxicity call
COc1ccc([Si](C)(C)[C@@H]2[C@@H](CCOC(=O)NCCCCCC(=O)NO)O[C@]3(C(=O)N(Cc4ccccc4)c4ccc(I)cc43)[C@H]2C)cc1	inactive
C[C@H]1CN([C@@H](C)CO)C(=O)Cc2cc(NC(=O)Nc3cccc4ccccc34)ccc2O[C@@H]1CN(C)Cc1ccc(-c2ccccc2)cc1	inactive
Cc1noc(C)c1NC(=O)Nc1cccc2c1O[C@@H](CN(C)Cc1ccc(C(F)(F)F)cc1)[C@@H](C)CN([C@H](C)CO)C2=O	inactive
COc1cc(/C=C/C(=O)N2CCC=CC2=O)cc(OC)c1OC(=O)CCCCCCCCCCC(=O)Oc1c(OC)cc(/C=C/C(=O)N2CCC=CC2=O)cc1OC	inactive
C[C@H](CO)N1C[C@H](C)[C@@H](CN(C)S(=O)(=O)c2cccs2)Oc2ccc(NS(=O)(=O)c3cccs3)cc2C1=O	inactive
Cc1ccc(/C=N/Nc2cnnc(=O)[nH]2)o1	inactive
O=C1CN(S(=O)(=O)Cc2ccccc2)C[C@H]2[C@@H](c3ccc(C#Cc4ccc(F)cc4)cc3)[C@H](CO)N12	inactive
C[C@@H]1CN([C@H](C)CO)C(=O)c2cccc(NC(=O)c3nc4ccccc4s3)c2O[C@H]1CN(C)Cc1ccc(Oc2ccccc2)cc1	inactive
Cn1c(=O)c2c(nc3n2CC=NN3)n(C)c1=O	inactive
Nc1c2ccccc2nc2ccccc12	active
C[C@H]1CN([C@@H](C)CO)C(=O)c2cc(C#CC3(O)CCCC3)cnc2O[C@@H]1CN(C)S(=O)(=O)c1ccc(F)cc1	inactive
CNC[C@H]1Oc2cc(C#CC(C)(C)O)ccc2S(=O)(=O)N([C@H](C)CO)C[C@H]1C	inactive
CCS(=O)(=O)N1CC[C@]2(CC1)CN([C@H](CO)c1c2c2ccc(cc2n1C)OC)C(=O)Nc1c(noc1C)C	inactive
O=C(CN1CCOCC1)NCC[C@H]1CC[C@@H](NC(=O)c2ccccc2F)[C@@H](CO)O1	inactive
COc1ccc(C(N)=O)cc1	inactive
COc1ccc(S(=O)(=O)N(C)C[C@@H]2Oc3cc(-c4ccccc4OC)ccc3S(=O)(=O)N([C@H](C)CO)C[C@@H]2C)cc1	active
COc1ccc2c(O[C@H]3CCCC[C@@H]3OC)nccc2c1-n1ccnc1-c1c[nH]c2c(N)c(F)cc(C#N)c12	active
Cc1noc(C)c1NC(=O)N(C)C[C@@H]1Oc2c(NC(=O)C3CC3)cccc2C(=O)N([C@H](C)CO)C[C@@H]1C	inactive
CC(C)NC(=O)N(C)C[C@H]1Oc2ccc(NS(=O)(=O)c3ccc(Cl)cc3)cc2CC(=O)N([C@H](C)CO)C[C@H]1C	inactive
